Screens as filed in PubChem.
Hits are enriched below; roughly 4% of the tested compounds scored in any of these assays.
TROY NFkB inh: inhibitors of TROY-dependent NF-kB signaling | inhibition, % at 10 µM | actives 0.98% (n = 360,000) | Q293 LMP1-TROYcd NF-kB luciferase reporter, 4 h | AID 1347056;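 active = compounds whose plate-normalised and pattern-corrected inhibition of the luciferase reporter signal at the single screening dose is 50% or more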
KKLEB tox: CF airway cell cytotoxicity counter-screen. KKLEB CF airway cells viability, ATPlite luminescence, overnight; active compounds read low; cells stimulated with P. aeruginosa culture filtrate. AID 602141. activity change (cytotoxicity), % at 5 µM. actives 0.36% (n = 360,000);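 active = corrected activity change at or below -50% at 5 µM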
Peg3 promoter: reduces Peg3 promoter-driven luciferase expression in HeLa; HeLa PEG-Prom luciferase reporter, luminescence, overnight; inhibition, % at 20 µM; actives 1.7% (n = 360,000); AID 588405;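 active = inhibition of at least 50% at 20 µM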
HIF-2a inh: inhibitors of HIF-2a. 786-0 RCC cells HIF-2a reporter, luciferase luminescence, overnight. inhibition, % at 18.8 µM. AID 624352. actives 0.72% (n = 360,000);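 active = inhibition of the luminescence signal of 40% or more relative to plate controls, in a single-dose primary screen at 18.75 µM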
CF NFkB block: blocks PAF-induced NF-kB reporter in cystic fibrosis cells; KKLEB NF-kB-GFP reporter, GFP fluorescence overnight; inhibition, % at 5 µM; actives 0.86% (n = 360,000);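 active = at least 50% inhibition at 5 µM, scaled per plate between neutral and stimulator controls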;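 note: PAF is a Pseudomonas aeruginosa culture filtrate used as stimulus; plate controls were PAF-stimulated DMSO wells for no effect and unstimulated DMSO wells for full effect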
TWEAK Fn14 block: TWEAK-Fn14 signaling inhibition; TWEAK-stimulated Fn14 reporter cells, luciferase luminescence, 8 h; inhibition, % at 10 µM; actives 2% (n = 360,000); AID 1159606; in the data active = inhibition above about 50%
An asterisk follows results filed as active.

How did N#Cc1ncc(N=Cc2ccc(N(CCCl)CCCl)cc2)s1 do in these assays?
TROY NFkB inh: 21; KKLEB tox: -9; Peg3 promoter: 7; HIF-2a inh: 8; CF NFkB block: 15; TWEAK Fn14 block: 53*

Results for CCCCCc1nc2c(c(=O)c3ccccc3n2C)c(=O)n1C1CCCCCC1 ?
TROY NFkB inh: 89*; KKLEB tox: -23; Peg3 promoter: 72*; HIF-2a inh: -3; CF NFkB block: 44; TWEAK Fn14 block: 44

Results for CN1C[C@H](CNC(=O)OCc2ccccc2)C[C@@H]2c3cccc4c3c(cn4C)C[C@H]21 ?
TROY NFkB inh: -1; KKLEB tox: 31; Peg3 promoter: 13; HIF-2a inh: -15; CF NFkB block: -30; TWEAK Fn14 block: 60*

How did CC(=O)OC1C(=O)OCC23CCC4(C)OC4C2OC2CC(OC(=O)C=CC=CC(=O)OCCC1C)C3(C)C21CO1 (stereo not given) do in these assays?
TROY NFkB inh: 84*; KKLEB tox: -55*; Peg3 promoter: 100*; HIF-2a inh: 72*; CF NFkB block: 93*; TWEAK Fn14 block: 99*

How did NP(=O)(Oc1ccc(Cl)cc1)Oc1ccc(Cl)cc1 do in these assays?
TROY NFkB inh: 12; KKLEB tox: -5; Peg3 promoter: 4; HIF-2a inh: 13; CF NFkB block: 2; TWEAK Fn14 block: -7

How did COC(=O)c1nc(-c2ccc3c(n2)C(=O)C(N)=C(OC)C3=O)c(N)c(-c2ccc(OC)c(OC)c2O)c1C do in these assays?
TROY NFkB inh: 27; KKLEB tox: -28; Peg3 promoter: 53*; HIF-2a inh: 37; CF NFkB block: 89*; TWEAK Fn14 block: -3

Results for CC12CC[C@H]3[C@@H](CCC4(O)C[C@H](O)CCC34/C=N/NC(=O)c3ccccc3[N+](=O)[O-])C1(O)CCC2C1=CC(=O)OC1 (stereo not given in full) ?
TROY NFkB inh: 13; KKLEB tox: 11; Peg3 promoter: 67*; HIF-2a inh: 22; CF NFkB block: 4; TWEAK Fn14 block: 4

How did CC1OC(OC2CC(O)C3(CO)C4C(O)CC5(C)C(C6=CC(=O)OC6)CCC5(O)C4CCC3(O)C2)C(O)C(O)C1O (stereo not given) do in these assays?
TROY NFkB inh: 44; KKLEB tox: -51*; Peg3 promoter: 110*; HIF-2a inh: 84*; CF NFkB block: 91*; TWEAK Fn14 block: 92*

How did CCOC(=O)[C@]12Cc3cc(Cl)ccc3[C@H]1N(C)C(=O)c1cc(OC)ccc12 do in these assays?
TROY NFkB inh: 27; HIF-2a inh: 28; TWEAK Fn14 block: 6

How did COC(=O)c1cn(Cc2ccc(F)cc2)c2ccccc12 do in these assays?
TROY NFkB inh: -12; KKLEB tox: 0; Peg3 promoter: 4; HIF-2a inh: -5; CF NFkB block: -6; TWEAK Fn14 block: 10

Results for CC12CCC3C(CC=C4CC(O)CCC43C)C1C/C(=C\c1ccccc1F)C2=O (stereo not given) ?
TROY NFkB inh: 18; KKLEB tox: -29; Peg3 promoter: 51*; HIF-2a inh: -15; CF NFkB block: 40; TWEAK Fn14 block: -47

How did COc1ccc2[nH]c(C)c(CCNCc3cc(OC)c(OC)c(OC)c3)c2c1 do in these assays?
TROY NFkB inh: 5; KKLEB tox: 18; Peg3 promoter: 4; HIF-2a inh: 16; CF NFkB block: 7; TWEAK Fn14 block: -10

How did CCOC(=O)[C@]12Cc3ccccc3[C@H]1N(Cc1ccccc1)C(=O)c1cc(OC)ccc12 do in these assays?
TROY NFkB inh: 6; HIF-2a inh: 23; TWEAK Fn14 block: 12

Results for Cc1ccc(/C=C2\C(=O)NC(=S)N(c3ccccc3F)C2=O)s1 ?
TROY NFkB inh: -7; KKLEB tox: -13; Peg3 promoter: 108*; HIF-2a inh: 95*; CF NFkB block: 84*; TWEAK Fn14 block: 47

Results for CN(C)C(=S)SSC(=S)N(C)C ?
TROY NFkB inh: -1; KKLEB tox: 11; Peg3 promoter: 56*; HIF-2a inh: 24; CF NFkB block: -3; TWEAK Fn14 block: -6

What do the screens show for `COc1cccc(-n2c(C)nc3ccccc3c2=O)c1`?
TROY NFkB inh: -19; KKLEB tox: 3; Peg3 promoter: 18; HIF-2a inh: 3; CF NFkB block: -10; TWEAK Fn14 block: 67*

How did O=C1NC(=O)N(Cc2ccccc2)C(=O)/C1=C\c1ccco1 do in these assays?
TROY NFkB inh: -9; KKLEB tox: -1; Peg3 promoter: 17; HIF-2a inh: 17; CF NFkB block: 47; TWEAK Fn14 block: 14

What do the screens show for `CCOc1ccc(-n2c(O)c(C=Nc3ccc(N4CCOCC4)cc3)c(=O)[nH]c2=O)cc1`?
KKLEB tox: 2; Peg3 promoter: 0; HIF-2a inh: 13; CF NFkB block: 1; TWEAK Fn14 block: 91*

What do the screens show for `CN1C2CCC1/C(=C/c1ccccn1)C(=O)/C2=C\c1ccccn1`?
TROY NFkB inh: 42; KKLEB tox: -91*; Peg3 promoter: 99*; HIF-2a inh: 88*; CF NFkB block: 99*; TWEAK Fn14 block: 100*

Results for C[C@@H]1O[C@@H](O[C@H]2C[C@@H](O)[C@]3(CO)[C@H]4[C@H](O)C[C@]5(C)[C@@H](C6=CC(=O)OC6)CC[C@]5(O)[C@@H]4CC[C@]3(O)C2)[C@H](O)[C@H](O)[C@H]1O ?
TROY NFkB inh: 49; KKLEB tox: 18; Peg3 promoter: 103*; HIF-2a inh: 88*; CF NFkB block: 91*; TWEAK Fn14 block: 85*

What do the screens show for `COC(=O)C[C@]1(C(=O)OC)CN(C#N)N(c2ccc(Cl)cc2)C12c1ccccc1-c1ccccc12`?
TROY NFkB inh: 89*; KKLEB tox: -96*; Peg3 promoter: 103*; HIF-2a inh: 85*; CF NFkB block: 88*; TWEAK Fn14 block: 96*

Results for CC12C(C(=O)O)C1(c1ccccc1)C2C(=O)O (stereo not given) ?
TROY NFkB inh: 15; KKLEB tox: 5; Peg3 promoter: -4; HIF-2a inh: -2; CF NFkB block: 3; TWEAK Fn14 block: -4

How did Cc1ccc(/C=C2\C(=O)NC(=S)N(c3ccc(F)cc3)C2=O)s1 do in these assays?
TROY NFkB inh: -26; KKLEB tox: -1; Peg3 promoter: 107*; HIF-2a inh: -86; CF NFkB block: -45; TWEAK Fn14 block: -24

Results for C=CCn1c(O)c(C(C)=NCc2cc(OC)cc(OC)c2)c(=O)[nH]c1=O ?
TROY NFkB inh: -4; KKLEB tox: 8; Peg3 promoter: 54*; HIF-2a inh: 32; CF NFkB block: -15; TWEAK Fn14 block: 17

How did CC1CCC[C@H](O)CCCCCc2cc(O)cc(O)c2C(=O)O1 (stereo not given in full) do in these assays?
TROY NFkB inh: -5; KKLEB tox: 0; Peg3 promoter: 15; HIF-2a inh: 7; CF NFkB block: 30; TWEAK Fn14 block: -6
